Measured values reported in PubChem BioAssay (NCI).
Compounds without any hit were thinned out: in the full panel of roughly 83,000, 20% have a hit.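 Plates (96-well) were seeded with cells, treated with compound at one concentration, and incubated for 48 hours before percent growth was determined.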 Calls of active or inactive are those of the source. How the source made its calls: active means growth percent below 10; inactive means the rest.

Columns and labels:
Assay in all cases: NCI-60 one-dose screen, 48 h (100 = growth as untreated, 0 = no growth, -100 = all killed)
Conditions in all cases: 10 µM unless noted
[1] = tested on: RPMI-8226 leukemia
[2] = tested on: OVCAR-8 ovarian
[3] = tested on: OVCAR-5 ovarian
[4] = tested on: OVCAR-4 ovarian
[5] = tested on: SK-OV-3 ovarian
[6] = tested on: IGROV1 ovarian
[7] = tested on: HS 578T breast
[8] = tested on: NCI/ADR-RES ovarian
[9] = tested on: T-47D breast
[10] = tested on: BT-549 breast
[11] = tested on: MDA-MB-435 melanoma
[12] = tested on: SW-620 colon
[13] = tested on: MCF7 breast
[14] = tested on: HCT-116 colon
[15] = tested on: HCC-2998 colon
[16] = tested on: KM12 colon
[17] = tested on: OVCAR-3 ovarian

Measured: growth

COc1ccc(-c2[nH]ncc2-c2cc3c(c(OC)c2)OCC(=O)N3)cc1
inactive: [1] 29.3% | [2] 23.5% | [3] 36.7% | [4] 54.4% | [5] 19.8% | [6] 38.2% | [8] 29.7% | [9] 27.2% | [10] 38.4% | [12] 12.6% | [13] 15.6% | [14] 13% | [15] 35.2% | [16] 23.1%
active: [7] -2.19% | [11] -56.6%

COc1cccc(-c2nn(-c3ccccc3)cc2-c2ccnc(N3CCOCC3)c2)c1
inactive: [1] 67.9% | [2] 96.6% | [3] 94.7% | [4] 84.2% | [6] 79.5% | [17] 95.5% | [7] 115% | [8] 77.5% | [9] 51.7% | [10] 87.9% | [11] 98.9% | [12] 105% | [14] 79.8% | [15] 93.8% | [16] 86.1%

CNc1nc2c(s1)C(c1cccc(F)c1)CC(=O)N2 (stereo not drawn)
inactive: [1] 106% | [2] 102% | [3] 97.1% | [4] 107% | [5] 100% | [6] 107% | [7] 94.3% | [8] 103% | [9] 94.8% | [10] 94.5% | [11] 99.9% | [12] 102% | [13] 95.2% | [14] 99.8% | [15] 104% | [16] 101%

COc1nc2ccccc2cc1-c1nc2c(cnn2-c2ccccc2)c(=O)[nH]1
inactive: [1] 44.2% | [2] 63.3% | [4] 76.2% | [5] 53.8% | [6] 48.1% | [7] 50.2% | [8] 40.7% | [9] 50.1% | [10] 38.5% | [12] 20.8% | [13] 20.9% | [14] 42.1% | [15] 73.3% | [16] 29%
active: [17] 7.05% | [11] -20.9%

COc1ccc(-n2c(N)c(-c3nc4ccccc4[nH]3)cc(C#N)c2=O)cc1
inactive: [1] 92.3% | [2] 69.8% | [3] 99% | [4] 77.5% | [5] 111% | [6] 103% | [7] 50.1% | [8] 77.8% | [9] 77.8% | [11] 99.3% | [12] 106% | [13] 87.7% | [14] 88.2% | [15] 108% | [16] 99.9%

COc1ccc(C2CC(c3ccc(Nc4ccnc5cc(Cl)ccc45)cc3)=NN2C=O)cc1 (stereo not drawn)
inactive: [1] 30.9% | [2] 73.3% | [4] 62.3% | [5] 96.9% | [6] 67.5% | [17] 52.7% | [7] 68.8% | [8] 51.7% | [9] 51.1% | [10] 63.7% | [12] 70.9% | [13] 40.3% | [14] 55.7% | [15] 57.8%
active: [11] -3.72%

Cc1ncc(C(=O)Nc2ccc(CN3CCN(C)CC3)c(C(F)(F)F)c2)cc1C#Cc1ccc(N)nc1
inactive: [2] 19.8% | [3] 10.4% | [4] 12% | [5] 16.7% | [9] 18.6% | [10] 15.3% | [15] 25.5%
active: [1] 1.1% | [6] -25% | [7] -20% | [8] 9.79% | [11] -59% | [12] -2.48% | [13] 4.46% | [14] -31.3% | [16] 2.86%

O=C(CSc1nccc(Nc2ccc(S(=O)(=O)Nc3nccs3)cc2)n1)c1ccc(C(F)(F)F)cc1
inactive: [1] 104% | [2] 96.2% | [4] 106% | [5] 96.9% | [6] 91.1% | [17] 112% | [7] 98.5% | [8] 98.5% | [9] 82.1% | [10] 88.2% | [11] 99% | [12] 102% | [13] 94.2% | [14] 86.7% | [15] 112% | [16] 106%

CC(=O)N1CCN(c2ccc(OCC3CO[C@](Cn4ccnc4)(c4ccc(Cl)cc4Cl)O3)cc2)CC1 (stereo partly drawn)
inactive: [1] 43.8% | [2] 83.9% | [3] 91.3% | [4] 67.6% | [6] 80.2% | [17] 99% | [7] 102% | [8] 84.4% | [9] 51.1% | [10] 54.7% | [11] 94% | [12] 104% | [13] 86.4% | [14] 68.4% | [15] 85.5% | [16] 87%

CC(=O)c1ccc(Nc2nc(C(C)=O)c(C)s2)cc1
inactive: [1] 95.1% | [2] 102% | [3] 108% | [4] 94.4% | [6] 98.2% | [17] 99.9% | [7] 99.5% | [8] 105% | [9] 92.4% | [10] 105% | [11] 100% | [12] 96.2% | [13] 83.6% | [14] 104% | [15] 98.3% | [16] 98.5%

CCOC(=O)c1c(C)oc2ncnc(N3CCN(C(=O)COc4ccc(C(C)(C)C)cc4)CC3)c12
inactive: [1] 44.9% | [2] 81.5% | [3] 96.8% | [4] 74.4% | [6] 73.7% | [17] 98.4% | [7] 78.8% | [8] 73.6% | [9] 47.7% | [10] 54.3% | [11] 99.8% | [12] 99.8% | [13] 83% | [14] 75.2% | [15] 104% | [16] 89.9%
